ALR H2O2 inh = inhibitors of human ALR sulfhydryl oxidase, primary screen, biochemical, H2O2 detection, HRP-luminol luminescence, single point. purified ALR, DTT oxidation. inhibition, % (test concentration not listed). 3.8% of 290,000 active;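 active means mean replicate inhibition above about 79%, with every replicate also reaching it, limit read from the data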
rCAG binder = binders of r(CAG) RNA repeats, primary screen, biochemical, fluorescence | r(CAG) RNA repeat, TO-PRO-1 dye displacement fluorescence | inhibition, % at 3 µM | AID 651821, 2012 | 1.3% of 370,000 active;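 active means inhibition above the plate cutoff, the mean of all test compounds on that plate plus 3 SD, cut at about 35% in these data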;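 further: 0% = DMSO alone and 100% = 100 µM mitoxantrone as full dye displacement; higher means more dye released from RNA so lower well fluorescence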
APOBEC3G inh = APOBEC3G DNA deaminase inhibitors, primary screen, biochemical, fluorescence, single-stranded DNA substrate, uHTS; DNA dC->dU-editing enzyme APOBEC-3G (Homo sapiens), Q9HC16; AID 493012, 2011; inhibition, % at 20 µM; recombinant A3G, ssDNA deamination FAM/TAMRA fluorescence; 0.28% of 330,000 active;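 active means inhibition of at least 40% at 20 µM, with no more than 30% in the related APOBEC3A deaminase screen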;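 further: plate controls were DMSO wells with A3G for no effect and wells lacking A3G enzyme for full effect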
PHOSPHO1 block = PubChem AID 1565; recombinant PHOSPHO1, absorbance phosphatase assay; inhibition, % at 13.3 µM; 1.1% of 290,000 active; in the data active means inhibition above about 60%
Target sequence (Q8TCT1 whole entry, looked up): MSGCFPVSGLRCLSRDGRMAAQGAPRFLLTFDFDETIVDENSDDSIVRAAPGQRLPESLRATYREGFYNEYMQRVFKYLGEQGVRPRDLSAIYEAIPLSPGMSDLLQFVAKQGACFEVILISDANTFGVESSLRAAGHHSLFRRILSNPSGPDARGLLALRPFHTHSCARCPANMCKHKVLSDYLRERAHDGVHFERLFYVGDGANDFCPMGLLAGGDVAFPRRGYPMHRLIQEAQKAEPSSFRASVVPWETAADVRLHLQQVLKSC
aDG glyco act = activators of alpha-DG glycosylation, primary screen, uHTS, Pro5-aDG cells, AlphaScreen; alpha-DG glycosylation AlphaScreen (IIH6); 0% Pro5, 100% B10-LARGE cell signal; activation, % at 10 µM; 0.22% of 360,000 active; AID 624168, 2012;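 active means activation of at least 8% versus controls, or a plate z-score of at least 8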;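 further: Pro5 are CHO cells carrying HIG-tagged alpha-DG that lacks glycosylation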
APOBEC3A inh = APOBEC3A ssDNA deaminase inhibitors, primary screen, selectivity assay for APOBEC3G inhibitor project, biochemical, FAM/TAMRA oligo cleavage fluorescence | 0.41% of 330,000 active | inhibition, % at 20 µM | DNA dC->dU-editing enzyme APOBEC-3A (Homo sapiens), P31941 | AID 493011, 2011 | recombinant A3A, FAM/TAMRA ssDNA deamination fluorescence;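 active means at least 40% inhibition at 20 µM here, with at most 30% in a related deaminase screen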;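 further: plate controls were A3A with DMSO for no effect and wells lacking A3A enzyme for full effect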
Target sequence (P31941 whole entry, looked up): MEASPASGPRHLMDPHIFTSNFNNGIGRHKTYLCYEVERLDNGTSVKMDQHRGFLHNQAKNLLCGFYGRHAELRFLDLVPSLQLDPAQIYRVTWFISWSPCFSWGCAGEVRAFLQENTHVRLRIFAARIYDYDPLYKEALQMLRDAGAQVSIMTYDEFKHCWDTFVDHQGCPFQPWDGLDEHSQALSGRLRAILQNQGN
The depositor's hits bear a star. In the library only some 5.4% were active in any assay of this set; here they are far more common.

For S=c1[nH]nc(-c2cc(-c3ccco3)[nH]n2)n1-c1cccc2ccccc12 the results were ALR H2O2 inh 1.1, rCAG binder 21.6, APOBEC3G inh -2.9, PHOSPHO1 block 93.8*, aDG glyco act -0.2 and APOBEC3A inh -1.8.
`S=C(NNC(=S)Nc1ccc(Cl)cc1)NNc1ccccc1` gave rCAG binder 2.8 and aDG glyco act -0.2.
Screening Cc1noc(C)c1COC(=O)CCN1c2ccccc2Sc2ccccc21 returned ALR H2O2 inh 92.7*, rCAG binder -6.6, APOBEC3G inh -2.5, PHOSPHO1 block -30.5, aDG glyco act 2.2 and APOBEC3A inh -3.0.
For O=C(COc1ccccc1)OCC(=O)c1c[nH]c2ccccc12 the results were ALR H2O2 inh 6.1, rCAG binder 5.2, APOBEC3G inh -4.6, aDG glyco act 0.7 and APOBEC3A inh -1.7.
For O=C(Nc1nnc(C2=COCCO2)o1)c1cccc(Br)c1 the results were ALR H2O2 inh 45.7, rCAG binder 6.4, APOBEC3G inh 1.7, PHOSPHO1 block 61.0*, aDG glyco act 0.0 and APOBEC3A inh 0.3.
`CCc1nnc(NS(=O)(=O)c2ccc(NC(=S)NC(=O)c3cccnc3)cc2)s1` gave ALR H2O2 inh 30.9, rCAG binder 18.5, APOBEC3G inh -9.2, PHOSPHO1 block 24.0, aDG glyco act -0.3 and APOBEC3A inh -3.6.
N#Cc1c(NC(=O)CCN2C(=O)c3ccccc3C2=O)oc(-c2ccccc2)c1-c1ccccc1 was read as ALR H2O2 inh 17.4, rCAG binder 8.9, APOBEC3G inh -0.2, PHOSPHO1 block 23.8, aDG glyco act -0.1 and APOBEC3A inh 2.2.
For Cc1cc2n(n1)C(c1ccc3c(c1)OCO3)Nc1c(C)cccc1-2 (configuration not stated) the results were ALR H2O2 inh 98.1*, rCAG binder 4.2, APOBEC3G inh -7.6, PHOSPHO1 block -13.5, aDG glyco act 0.0 and APOBEC3A inh -1.7.
For c1ccc(Cn2ccc3ccc(-c4ccc5ccn(Cc6cccc(-c7cccs7)c6)c5c4)cc32)cc1 the results were rCAG binder 22.1.
Screening CCc1cc(SC#N)cc(CC)c1NC(=O)CCl returned ALR H2O2 inh 99.0*, rCAG binder -1.9, APOBEC3G inh -1.3, PHOSPHO1 block 16.7, aDG glyco act 0.1 and APOBEC3A inh 1.0.
For Cc1ccc(S(=O)c2ccc([N+](=O)[O-])c3nonc23)cc1 (configuration not stated) the results were rCAG binder 63.4* and aDG glyco act 0.0.
Screening CCOCCc1nn2c(=O)cc(CSCC(=O)Nc3ccccc3)nc2s1 returned ALR H2O2 inh 99.5*, rCAG binder -0.1, APOBEC3G inh 3.4, PHOSPHO1 block 18.3, aDG glyco act 3.5 and APOBEC3A inh 1.3.
Screening Cc1ccc(CN2CCCCC(NC(=O)c3cccc([N+](=O)[O-])c3)C2=O)cc1 (configuration not stated) returned rCAG binder 4.2.
Screening CC(C)C(=O)NN(C(=O)C(C)C)c1nc2ccccc2s1 returned ALR H2O2 inh 94.9*, rCAG binder 0.5, APOBEC3G inh 1.0, PHOSPHO1 block 20.0, aDG glyco act -0.1 and APOBEC3A inh -1.4.
For Cc1ccc(-c2nn3c(C)nnc3s2)cc1NC(=O)c1ccc(-c2ccc(Cl)cc2Cl)o1 the results were rCAG binder 8.3, APOBEC3G inh -2.7, PHOSPHO1 block 23.2, aDG glyco act -0.2 and APOBEC3A inh 43.2*.
O=C(Nc1nc(-c2ccc3c(c2)OCCO3)cs1)c1ccco1 was read as ALR H2O2 inh 29.7, rCAG binder 2.0, APOBEC3G inh 4.2, PHOSPHO1 block 9.6, aDG glyco act 0.0 and APOBEC3A inh 2.0.
`C[N+](=O)C1C(=O)Nc2ccccc21` (configuration not stated) gave rCAG binder 0.8 and aDG glyco act -0.2.
For CN(C)c1ccc(/C=N/NC(=O)c2ccnn2C)cc1 the results were ALR H2O2 inh 98.6*, rCAG binder -1.7, APOBEC3G inh -9.7, PHOSPHO1 block 34.5, aDG glyco act -0.3 and APOBEC3A inh -1.8.
`CCOC(=O)c1c(NC(=O)/C=C/C(=O)O)sc(C)c1-c1ccc(F)cc1` gave ALR H2O2 inh 60.3, rCAG binder 31.6, APOBEC3G inh 1.2, PHOSPHO1 block 9.3, aDG glyco act -0.2 and APOBEC3A inh -3.8.
CCCc1[nH]nc2c1C(c1ccc(O)c(OC)c1)C(C#N)=C(N)O2 (configuration not stated) was read as ALR H2O2 inh 99.0*, rCAG binder -2.1, APOBEC3G inh 9.7, PHOSPHO1 block 9.9, aDG glyco act 0.1 and APOBEC3A inh 1.3.
For CN(Cc1cn(Cc2ccccc2)nn1)S(=O)(=O)c1ccccc1Br the results were rCAG binder -0.7.
For CC(=O)c1cc(NC(=O)c2ccc(Cl)cc2)c(=O)oc1/C=C/N(C)C the results were ALR H2O2 inh 96.9*, rCAG binder 9.4, APOBEC3G inh -3.7, PHOSPHO1 block 21.6, aDG glyco act -0.1 and APOBEC3A inh -2.6.
For Cc1ccc2nc(-c3ccc(N)cc3)sc2c1 the results were ALR H2O2 inh -98.9, rCAG binder 5.7, APOBEC3G inh -3.2, PHOSPHO1 block 20.3, aDG glyco act 0.1 and APOBEC3A inh 1.5.
C=CCn1c(SCC(=O)Nc2cc(C)on2)nc2sc(CC)cc2c1=O was read as rCAG binder -2.5, APOBEC3G inh -2.6, PHOSPHO1 block 27.6, aDG glyco act 0.0 and APOBEC3A inh 1.5.
`CCCCc1c(-c2ccccc2OC)ncn1Cc1cccc(OC)c1` gave rCAG binder -0.8.
Screening CCOC(=O)c1ccc(NC(=O)c2cc(OC)c(OC)c(OC)c2Br)cc1 returned ALR H2O2 inh -16.9, rCAG binder -4.4, APOBEC3G inh -9.7, PHOSPHO1 block -1.8, aDG glyco act 0.7 and APOBEC3A inh 2.1.
C/C(CC(=O)Nc1ccc(N(C)C)cc1)=N\NC(=O)c1ccc([N+](=O)[O-])cc1Cl was read as ALR H2O2 inh 99.6*, rCAG binder 3.2, APOBEC3G inh -5.0, PHOSPHO1 block -11.4, aDG glyco act 0.0 and APOBEC3A inh -9.7.
Cc1ccc(O)c(NC(=O)CSc2n[nH]c(-c3ccccc3)n2)c1 was read as ALR H2O2 inh 7.5, rCAG binder 1.2, APOBEC3G inh -2.5, PHOSPHO1 block 22.2, aDG glyco act 0.9 and APOBEC3A inh -4.0.
`CCOC(=O)c1ccc(NC(=O)CN2C(=O)CSC2=O)cc1` gave ALR H2O2 inh 99.5*, rCAG binder -0.4, APOBEC3G inh -3.7, PHOSPHO1 block 8.6, aDG glyco act 0.0 and APOBEC3A inh -1.3.
Screening COc1cc(C)nc(Oc2ccc(/C=N/O)cc2)n1 returned ALR H2O2 inh 98.3*, rCAG binder 0.5, APOBEC3G inh -5.2, PHOSPHO1 block 0.6, aDG glyco act -0.5 and APOBEC3A inh -2.4.

Compound activity as filed in PubChem.
